Here are results for seven compounds from article PMC5540273 (PLoS ONE, 2017).

Some test systems named below: RIPK5; ROCK1; ROCK2; ROS1; S6K1; SBK1; SGK2; SGK3.
Common to all, as to details: concentration: 1 μM, replicates: in singlicate; n = 1
The subject of assay [1] is RPS6KA4(Kin.Dom.1-N-terminal).
Assay [2] relates to RPS6KA4(Kin.Dom.2-C-terminal).
In assay [3] the test system is RPS6KA5(Kin.Dom.1-N-terminal).
In assay [4] the test system is RPS6KA5(Kin.Dom.2-C-terminal).
The subject of assay [5] is T1, RSK1(Kin.Dom.1-N-terminal).
T1 construct: gene RPS6KA1

Assay [6] has as its system T2, RSK1(Kin.Dom.2-C-terminal).
T2 construct: gene RPS6KA1

Assay [7] has as its system T3, RSK2(Kin.Dom.1-N-terminal).
T3 construct: gene RPS6KA3

The subject of assay [8] is T4, RSK2(Kin.Dom.2-C-terminal).
T4 construct: gene RPS6KA3

The subject of assay [9] is T5, RSK3(Kin.Dom.1-N-terminal).
T5 construct: gene RPS6KA2

Assay [10] has as its system T6, RSK3(Kin.Dom.2-C-terminal).
T6 construct: gene RPS6KA2

For assay [11], the system named is T7, RSK4(Kin.Dom.1-N-terminal).
T7 construct: gene RPS6KA6

Assay [12] concerns T8, RSK4(Kin.Dom.2-C-terminal).
T8 construct: gene RPS6KA6

Structures are written as SMILES.
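Further: KINOMEscan kinase panel screen.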

Take `Cc1nnc(-c2ccc3ncc(-c4ccc(S(C)=O)cc4)n3c2)o1` (centres unmarked): the “%Inh” value in the assay on RIPK5 worked out at 21%; in the assay on ROCK1, 28%; with ROCK2, 9%; with ROS1, 0%; in [1], 0%; in assay [2], 9%. Further, the “%Inh” value is listed as 0% in assay [3]; 2% in [4]; 0% in assay [5]; 27% in assay [6]; 7% in assay [7]; 4% in [8]. The “%Inh” value stood at 0% in assay [9]; 31% in [10]; 0% in assay [11]; 19% in assay [12]; 0% in the assay on S6K1; 0% in the assay with SBK1. The “%Inh” value in the assay on SGK2 turned out to be 13%; in the assay on SGK3, 0%.

For the compound `COc1cc2ncn(-c3cc(OCc4sccc4Cl)c(C(N)=O)s3)c2cc1OC` [GSK448459], the “%Inh” value in the assay with RIPK5 was 0%; in the assay with ROCK1, 26%; in the assay on ROCK2, 23%; in the assay on ROS1 it was 6%; in assay [1], 13%; in assay [2], 0%. Also, the “%Inh” value in [3] amounted to 5%; in assay [4], 0%; in assay [5], 12%; in assay [6], 0%; in assay [7], 30%; in assay [8], 21%. Also, the “%Inh” value is 10% in assay [9]; 0% in assay [10]; 14% in assay [11]; 20% in [12]; 3% in the assay with S6K1; 4% in the assay with SBK1. Moreover, the “%Inh” value in the assay on SGK2 and in the assay on SGK3 was 0% each time.

For the compound `COc1ccc(S(=O)(=O)NC2CCN(c3cc(C)nc(Nc4cccc(C#N)c4)n3)CC2)cc1.O=C(O)C(F)(F)F` [GSK1653539], the “%Inh” value in the assay on RIPK5 turned out to be 0%; with ROCK1, 0%; with ROCK2 it was 0%; in the assay on ROS1, 16%; in assay [1], 0%; in [2] it was 0%. Besides, the “%Inh” value in [3] is 2%; in assay [4], 23%; in assay [5] it was 8%; in assay [6], 0%; in assay [7], 0%; in assay [8] it was 0%. The “%Inh” value in [9] was determined as 1%; in assay [10], 0%; in [11], 0%; in [12] it was 21%; in the assay on S6K1, 0%; in the assay with SBK1, 0%. Further, the results for the “%Inh” value in the assay with SGK2 and in the assay with SGK3 were 0% and 4%, respectively.

Turning to `Cc1ccc(C(=O)NCC(N)=O)cc1-n1c(C)cc(OCc2ccc(F)cc2F)c(Br)c1=O`, the “%Inh” value is 0% in the assay on RIPK5; 0% in the assay with ROCK1; 0% in the assay on ROCK2; 20% in the assay on ROS1; 0% in [1]; 0% in assay [2]. Also, the “%Inh” value in assay [3] turned out to be 20%; in assay [4] it was 15%; in assay [5], 3%; in [6], 0%; in assay [7], 0%; in assay [8] it was 0%. Further, the “%Inh” value in assay [9] worked out at 22%; in assay [10] it was 9%; in assay [11], 0%; in assay [12] it was 29%; with S6K1, 3%; with SBK1, 0%. For the same compound, the “%Inh” value with SGK2 and with SGK3 was 0% in each case.

Consider `Cc1cn2c(=O)cc(N3CCOCC3)nc2n1Cc1cccc(Cl)c1Cl` [GSK2334006], for which the “%Inh” value with RIPK5 is listed as 0%; in the assay on ROCK1, 33%; in the assay with ROCK2, 30%; in the assay on ROS1 it was 15%; in [1], 27%; in assay [2], 0%. Besides, the “%Inh” value in assay [3] is recorded as 24%; in [4], 6%; in [5], 0%; in assay [6], 5%; in assay [7], 12%; in [8], 25%. For the same compound, the “%Inh” value in assay [9] came to 16%; in [10] it was 0%; in assay [11], 15%; in assay [12], 13%; with S6K1, 3%; in the assay with SBK1 it was 0%. The “%Inh” value with SGK2 and in the assay on SGK3 was 0% each time.

As for `CCc1nc(-c2cccc(C)c2)c(-c2ccnc(NCc3ccccc3)c2)s1`, the “%Inh” value in the assay with RIPK5 was determined as 14%; in the assay with ROCK1 it was 0%; in the assay on ROCK2, 0%; in the assay on ROS1, 0%; in assay [1], 0%; in assay [2], 1%. Also, the “%Inh” value in assay [3] was 1%; in assay [4] it was 4%; in assay [5], 0%; in [6], 57%; in assay [7], 0%; in assay [8], 0%. In addition, the “%Inh” value in assay [9] is listed as 0%; in assay [10], 2%; in [11] it was 0%; in assay [12] it was 53%; with S6K1, 4%; in the assay with SBK1, 0%. Also, the “%Inh” value with SGK2 is reported as 4%; with SGK3 it was 0%.

`O=C(NOCC1CC1)c1ccc(F)c(F)c1Nc1ccc(I)cc1Cl`: the “%Inh” value (in the assay on RIPK5; with ROCK1; in the assay with ROCK2; in the assay with ROS1; in [1]; in [2]) was 0% in each case. Besides, the “%Inh” value in [3] was 0%; in assay [4] it was 0%; in assay [5] it was 0%; in assay [6] it was 6%; in [7], 0%; in assay [8], 0%. The “%Inh” value (in assay [9]; in [10]; in [11]; in assay [12]; in the assay on S6K1; with SBK1) was 0% throughout. The “%Inh” value with SGK2 and in the assay with SGK3 was 0% each time.
